Data taken from the OligoGym collection.

Biological target: CLN5
Assay: pooled miR-30 sensor sort-seq; sequence = guide strand
Details: shRNA
Further: reference of the scale not given here.

Sequence	sensor-assay potency score (higher = more potent)
TATAGTTGCTACTTGAACTAAT	-0.263
TTTGGTTGAACATGTTTCCTGA	0.362
TAGGTAAAAACCAATATTCAAA	-1.15
TAATATGCAGCAATTCTGCTGA	0.18
TTTCTATGTTCTTGAACTCTGC	-0.7
TAGTTGGTTTCTATGTTCTTGA	-0.69
TTCAATGTCATCATCACCCTCC	0.818
TCTATGTTCTTGAACTCTGCTC	0.0222
TTCTTGTATAGTTGGTTTCTAT	-0.695
TTTCCTTCCAGTGAACATCATC	-0.843
TTCATTGTCCTGTTTCACCCAC	0.245
TTATAAAACAAATAGAACTGTT	-0.281
TAGCTTGACAATAAGGATCAGG	-0.401

Biological target: CLRN3
Assay: as above
Details: shRNA

Sequence	sensor-assay potency score (higher = more potent)
TCTCTAACAGCAATCGTACTGG	-0.178
TTACCATGCTGAATTGTCCAGA	-0.037
TAAGTGATGAAAATGCTCCCAT	0.574
TATATTTAGAAGAATGACGAGC	-0.483
TAAAACTGCAAACTTTTTCTTT	-0.472
TTTGAATACCACACAGACCAGC	-1.01
TAAAGCATTTGGAACAACTCTT	0.169
TCTAACAGCAATCGTACTGGTG	-0.061
TTGTCCAGAGAAGCTAACCAGT	-1.23
TTCAGTATCTCTAAAACTGCAA	-0.132
ATTTGGAACAACTCTTCGGAGA	-1.11
TTGAAGCAGAGTCTCTAACAGC	-0.854

Biological target: CMAS
Assay: as above
Details: shRNA

Sequence	sensor-assay potency score (higher = more potent)
TTCTTTAATAAACTTATCCCAA	-0.589
TTTAGCTGGATTTAAATTCAGA	-0.846
TAGTGAGGTAGAGCTGTCTTTT	-0.742
TTTCACTCCATCGAAACTGATG	-0.871
TACATTTGCAAATGTATCCAAC	-0.636
TTTGAAACTTCAGAACTTCTTC	0.8
TTCATCTACAACTGCTAGCTTG	-0.562
TATATATATATCACAAACCAAA	-1.7
TAGAGCTGTCTTTTGAAACTTC	0.56
TTCGATGAACTTGTGCACCAAA	-0.973
TACAACTGCTAGCTTGTCTGAT	-0.274
TCATCTACAACTGCTAGCTTGT	-0.405

Biological target: CMIP
Assay: as above
Details: shRNA

Sequence	sensor-assay potency score (higher = more potent)
TTTTTGGTCTTGTAACAGGAGC	-1.29
TTCGAGGTGAGGATCTTGCTGA	0.014
TCTTTCAAGACAACTTCCCAGC	-0.735
